Sampled rows, rich in hits. Any-hit rate of the full collection: about 1.8%.
LYPLA1 counter = LYPLA1 inhibitors, primary screen, counter-screen for PME1 inhibitor project, biochemical, fluorescence polarization, FP-Rh probe ABPP; Acyl-protein thioesterase 1 (Homo sapiens), O75608; recombinant LYPLA1; inhibition, % at 5.9 µM; 320,000 compounds, 0.16% hits;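 active means inhibition above the mean of all tested compounds plus 3 SD, set per campaign, cut at about 14% in these data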;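 further: inhibitors block serine hydrolase probe labeling of LYPLA1 so polarization falls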
LYPLA2 inh = LYPLA2 inhibitors, primary screen, counter-screen for PME1 inhibitor project, biochemical, fluorescence polarization, FP-Rh probe ABPP | recombinant LYPLA2 | AID 2177, 2009 | 320,000 compounds, 0.38% hits | inhibition, % at 5.9 µM;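 active means inhibition above the screen-wide mean plus 3 SD, limit set per campaign, cut at about 26% in these data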
Target sequence (O95372 whole entry, looked up): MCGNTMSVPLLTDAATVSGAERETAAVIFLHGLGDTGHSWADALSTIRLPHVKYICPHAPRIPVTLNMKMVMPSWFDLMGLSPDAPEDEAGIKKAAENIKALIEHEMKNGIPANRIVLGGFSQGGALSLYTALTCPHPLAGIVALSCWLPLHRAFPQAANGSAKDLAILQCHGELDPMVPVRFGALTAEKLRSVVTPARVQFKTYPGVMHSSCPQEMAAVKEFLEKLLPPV
Fam108B inh = mouse Fam108B serine hydrolase inhibitors, primary screen, counter-screen for RBBP9 inhibitor project, biochemical, fluorescence polarization | recombinant Fam108B, FP-Rh probe fluorescence polarization | inhibition, % at 9.51 µM | 300,000 compounds, 0.33% hits | AID 1947, 2009;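 active means inhibition above the screen mean inhibition plus 3 SD, computed separately per campaign, cut at about 18% in these data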;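 further: inhibitors lower polarization as less probe binds the enzyme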
PP1 inh = PP1-alpha phosphatase inhibitors, primary screen, counter-screen for PP5 inhibitor project, biochemical, fluorescence, OMFP substrate, single point. inhibition, % at 6.7 µM. purified PP1alpha. 320,000 compounds, 0.9% hits. Serine/threonine-protein phosphatase PP1-alpha catalytic subunit (Homo sapiens), P62136;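 active means inhibition above the mean inhibition of all tested compounds plus 3 SD, computed separately for each screening campaign, cut at about 15% in these data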
Target sequence (P62136 whole entry, looked up): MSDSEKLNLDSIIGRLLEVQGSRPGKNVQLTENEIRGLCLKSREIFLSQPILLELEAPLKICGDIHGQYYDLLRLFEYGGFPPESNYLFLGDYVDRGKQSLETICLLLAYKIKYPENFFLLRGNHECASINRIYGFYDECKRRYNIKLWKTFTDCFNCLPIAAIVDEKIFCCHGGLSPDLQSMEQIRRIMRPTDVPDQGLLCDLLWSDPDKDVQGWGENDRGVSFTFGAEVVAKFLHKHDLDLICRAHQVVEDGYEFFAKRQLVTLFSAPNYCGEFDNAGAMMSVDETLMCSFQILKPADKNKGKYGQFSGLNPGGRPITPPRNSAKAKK
PME-1 inh = PME-1 inhibitors via competitive probe labeling, primary screen, biochemical, fluorescence polarization, FP-Rh probe, HTS; Protein phosphatase methylesterase 1 (Homo sapiens), Q9Y570; recombinant PME-1; inhibition, % at 5.9 µM; 320,000 compounds, 0.53% hits;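 active means inhibition above the campaign mean of all compounds plus 3 SD, cut at about 26% in these data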;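 further: competitive labeling of PME-1 active site by serine hydrolase directed probe; inhibitors block probe labeling so polarization falls and inhibition rises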
PP5 inh = PP5 phosphatase inhibitors, primary screen, biochemical, fluorescence; AID 1987, 2009; 320,000 compounds, 0.18% hits; inhibition, % at 6.7 µM; Serine/threonine-protein phosphatase 5 (Homo sapiens), P53041; purified PP5c, OMFP substrate fluorescence;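 active means inhibition above the campaign's mean inhibition across all tested compounds plus 3 SD, cut at about 9.5% in these data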
Of the large screens only hits and unclear results are named; the others gave an inactive call.

CCCCOc1ccc(/C=N/Nc2cc(N3CCOCC3)nc(C)n2)cc1	none
Cc1cc(F)ccc1S(=O)(=O)N1CCCOC1CNC(=O)C(=O)NC1CC1 (stereo unspecified)	none
O=C(O)c1ccc(S(=O)(=O)N2CCSCC2)cc1	none
COCCN(Cc1ccccc1)C(=O)c1ccc(C(=O)c2ccccc2)cc1	none (no result: Fam108B inh)
Cc1cc(N2C(=O)C(O)=C(C(=O)c3cc4ccccc4o3)C2c2ccc(Br)cc2)no1 (stereo unspecified)	PP1 inh 26
COc1cccc(C(=O)NOCc2ccccc2)c1OC	none (no result: Fam108B inh)
Nc1nonc1-n1nnc(C(=O)N/N=C/c2cc(Cl)ccc2O)c1CN1CCCCCC1	PP1 inh 16
CN(C(=O)COC(=O)c1ccc2c(c1)OCO2)c1c(N)n(Cc2ccccc2)c(=O)[nH]c1=O	none
Cc1cc(/C=N/NC(N)=S)c(C)n1-c1ccc(Cl)cc1	none
N#Cc1cccc(NC(=O)CNc2cccc(S(=O)(=O)N3CCCCC3)c2)c1	none
O=C(NCCC1=CCCCC1)c1c(O)nc2ccccn2c1=O	PP1 inh 15
O=C(O)c1ccc(/C=C/c2nc3ccccc3c(=O)[nH]2)cc1	none
Cc1cc(N2C(=O)C(O)=C(C(=O)c3cc4ccccc4o3)C2c2cccc(Cl)c2)no1 (stereo unspecified)	PP1 inh 27
O=C(O)c1ccc(-c2ccc(/C=N/Nc3ccc([N+](=O)[O-])cc3)o2)cc1	PME-1 inh 46.5
COc1ccc(C)cc1S(=O)(=O)N1CCN(c2ccccc2)CC1	none
Cc1cc(NC(=O)CCC(=O)N(CC(=O)NCC2CCCO2)c2ccc(F)c(Cl)c2)no1 (stereo unspecified)	none
O=C(Nc1ccccc1F)c1ccc(COc2ccc(Cl)cc2Cl)o1	none
Cc1ccc(-c2csc(C3C(N)=NC(S)=C(C#N)C34CCCCC4)n2)cc1 (stereo unspecified)	PP1 inh 16.6
CCCOc1cccc(C2C(C(=O)c3ccc(C)o3)=C(O)C(=O)N2CCN2CCOCC2)c1 (stereo unspecified)	none
Cc1ccccc1C(=O)Nc1nnc(CC(=O)N/N=C/c2cn(Cc3ccccc3)c3ccccc23)s1	PP1 inh 15.5
O=C(c1ccccc1F)N(NC(=O)C(O)(c1ccccc1)c1ccccc1)c1ccccc1	PP1 inh 17
COc1ccc(-c2cc(C(=O)N3CCN(C(=O)c4ccccc4F)CC3)[nH]n2)cc1	PME-1 inh 30
Cc1cc(C)cc(N(CC(=O)N2CCCCCC2)S(C)(=O)=O)c1	none
CC1(C)CC(=O)c2c(nc(SCC(=O)Nc3nsc(-c4ccccc4)n3)c(C#N)c2-c2ccccc2)C1	PP1 inh 16
OC(CNCc1ccccc1)Cn1ccc2ccccc21 (stereo unspecified)	none
COc1ccc(OC)c(C2C(C(=O)c3cc4ccccc4o3)=C(O)C(=O)N2c2cc(C)on2)c1 (stereo unspecified)	PP1 inh 21
COc1ccccc1N1CCN(C(=O)CCN2C(=O)c3cccc4cccc(c34)C2=O)CC1	none
CC(=O)Nc1ccc(NC(=O)c2cccc3ccccc23)cc1	none
Cc1ccc(C2=NN=C(NC(=O)CSc3nnc4c5ccccc5n(C)c4n3)SC2)cc1	PP1 inh 22
Cc1c(C(=O)N2CCN(Cc3ccccc3)CC2)oc2c1C(=O)CC(C)(C)C2	none
O=C(NNc1c2ccccc2nc2ccccc12)c1ccc(O)cc1	PME-1 inh 49
COc1cc(C(=O)Nc2c(C(=O)O)[nH]c3ccc(Br)cc23)cc(OC)c1OC	PME-1 inh 31
COc1ccc(NC(=O)CSc2nc3nc(-c4cccs4)cc(C(F)(F)F)c3c(=O)[nH]2)c(OC)c1	PME-1 inh 46
O=S(=O)(c1ccc(F)cc1)N1CCN(c2nc(-c3cccnc3)nc3ccccc23)CC1	PP1 inh 17 (no result: Fam108B inh)
CCC1CCCCN1S(=O)(=O)c1ccc(C(=O)Nc2nnc(C3=COCCO3)o2)cc1 (stereo unspecified)	PP1 inh 16.7
C/C(=C\c1ccc2c(c1)OCO2)C1Nc2cccc3cccc(c23)N1	PME-1 inh 37 (no result: Fam108B inh)
C/C(=N\Nc1nc2ccccc2s1)c1ccc(Br)s1	PME-1 inh 51
CCOC(=O)c1ccc(Nc2nc(N)c3cc(OC)c(OC)cc3n2)cc1	PME-1 inh 27
COc1cc2c(cc1OC)CN(CC(=O)Nc1ccc(Cl)c(S(=O)(=O)N(C)C)c1)CC2	PME-1 inh 40
Nc1c(C(=O)Nc2ccccc2F)sc2nc(-c3ccco3)ccc12	PME-1 inh 36.5
Cc1ccc(NC(=O)CCC(=O)OCC(=O)c2ccc(Oc3ccc([N+](=O)[O-])cc3)cc2)cc1	none
FC(F)(F)c1cccc(NC(=S)NNC(=S)Nc2cccc(C(F)(F)F)c2)c1	PME-1 inh 33.4
O=C(C[n+]1cc(-c2ccc(F)cc2)n2c1CCC2)Nc1nc(-c2ccc(F)cc2)cs1	none
CN(CC(=O)NCCc1ccc(S(N)(=O)=O)cc1)S(=O)(=O)c1cccc2nsnc12	none
CC1CCCN(S(=O)(=O)c2ccc(C(=O)Nc3nnc(-c4ccco4)o3)cc2)C1 (stereo unspecified)	PP1 inh 16.9
O=C(O)/C=C/c1cn(-c2ccccc2)nc1-c1ccc(-c2ccc([N+](=O)[O-])cc2)o1	PME-1 inh 27
COc1ccc(OCc2cc(C(=O)N(C)C(C)c3ccon3)no2)c(Cl)c1 (stereo unspecified)	none
O=C(O)c1nc(-c2ccccc2)n(-c2ccccc2)n1	none
COc1ccc(OC)c(NC(=O)Nc2nnc(N3CCC(C)CC3)s2)c1	PME-1 inh 29
O=C1/C(=C/c2cccs2)SC(=S)N1CCCC(=O)N(CCO)c1ccccc1	none
O=[N+]([O-])c1ccc(NCCCNS(=O)(=O)c2ccc(Cl)cc2)c(Cl)c1	LYPLA2 inh 27
Nc1c(N2CCOCC2)cc(Cl)c2nonc12	none
COc1ccc(C(C)=O)cc1CSCc1cc(C(C)=O)ccc1OC	none
O=c1[nH]c(N/N=C\c2ccc3c(c2)OCO3)nc2ccccc12	PME-1 inh 29
COc1ccc(NC(=O)c2ccccc2NC(=O)CN2CCCCCC2)cc1	none (no result: Fam108B inh)
O=[N+]([O-])c1ccc(N2CCN(C(=S)NCc3ccc(Cl)cc3)CC2)cc1	LYPLA2 inh 28
Cc1ccc(-c2ccc(S(=O)(=O)Nc3cccnc3)cc2)cc1	PP1 inh 16.2
NS(=O)(=O)c1ccc(-c2ccc(/C=N/Nc3ccc(C(=O)O)cc3)o2)cc1	none
